# Measurements taken from ChEMBL document CHEMBL4513146, “CO-ADD screening of Karazin Kharkiv National University (Ukraine) compounds”.
# Potency and affinity values are given separately.
# Tests used:
# [1] = system: Klebsiella pneumoniae; conditions: Concentration 32 ug.mL-1;; ASSAY_TEST Inhibition of Bacterial Growth; detection method Absorption (OD600); MEDIA CAMHB; plate type 384well; NBS; CORNING #3640; time 18 hr
# [2] = system: Candida albicans; conditions: Concentration 32 ug.mL-1; ASSAY_TEST Inhibition of Fungal Growth; detection method Absorption (OD530)
# [3] = system: Cryptococcus neoformans; conditions: Concentration 32 ug.mL-1; ASSAY_TEST Inhibition of Fungal Growth; detection method Resazurin; Absorption (OD600-OD570); plate type 384well; NBS; CORNING #3640
Compound,Inhibition [1] [%],Inhibition [2] [%],Inhibition [3] [%]
CC(C)c1nnc2c(=O)n(CC(=O)Nc3ccc(Cl)cc3)c3ccccc3n12,16.79,3.6,-17.29
COC(=O)c1ccc(NC(=O)Cn2nc3c(Oc4ccccc4C)nccn3c2=O)cc1,-1.16,1.31,-4.07
O=C(Cn1nc2c(Oc3ccccc3)nccn2c1=O)Nc1ccccc1F,-3.78,-2.47,-4.07
